Experimental data as given in PubChem BioAssay (NCI).
The panel holds about 79,000 compounds, 15% with a hit somewhere; the sample as a whole holds those more often. Calls of active or inactive are those of the source. No stated cut-off is given here; in the data, active means growth inhibition above about 70%; inactive means the rest.

Legend:
[1] = NCI Yeast Anticancer Drug Screen. Data for the rad50 strain (AID 155);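 further: 0% = growth of vehicle-only cultures of the same strain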; conditions: S. cerevisiae rad50 strain growth inhibition, stronger effect = higher value
In short: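 Vehicle-treated cultures provide the reference for the growth inhibition reported for compound-exposed, repair-deficient yeast.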

[2] = NCI Yeast Anticancer Drug Screen. Data for the mec2-1 strain (AID 157); conditions: S. cerevisiae mec2-1 strain, stronger effect = higher value
In short: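 Growth inhibition is read against vehicle-treated controls after compound exposure of the mec2-1 yeast strain, which is defective in DNA damage repair or cell cycle control.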

[3] = NCI Yeast Anticancer Drug Screen. Data for the sgs1 mgt1 strain (AID 161);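 further: 0% = growth of cultures given vehicle only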; conditions: S. cerevisiae sgs1 mgt1 strain, stronger effect = higher value
In short: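 Yeast cells carrying a defined DNA-repair defect were exposed to test compounds. Growth inhibition was measured relative to vehicle-treated controls.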

[4] = NCI Yeast Anticancer Drug Screen. Data for the cln2 rad14 strain (AID 165);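 further: 0% = growth equal to vehicle treated cultures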; conditions: S. cerevisiae cln2 rad14 strain, stronger effect = higher value
In short: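 Growth inhibition, relative to vehicle-treated controls, is the read-out. The test organism is a yeast strain with defined genetic alterations, cln2 rad14.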

[5] = NCI Yeast Anticancer Drug Screen. Data for the bub3 strain (AID 167); conditions: S. cerevisiae bub3 mutant strain, stronger effect = higher value
In short: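 Mutant yeast screening strain plus compound; vehicle-treated cultures serve as the 0% inhibition reference.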

[6] = NCI Yeast Anticancer Drug Screen. Data for the mlh1 rad18 strain (AID 175); conditions: S. cerevisiae mlh1 rad18 strain growth inhibition, stronger effect = higher value
In short: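 Cells of a genetically altered yeast strain, deficient in DNA damage repair, were treated with compound. Their growth was then compared with that of vehicle-treated cultures to give inhibition.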

[7] = at 5.0 µM (retest, dose inferred, filed as 0.5)
[8] = at 50.0 µM (retest, dose inferred, filed as 5.0)

Measured: growth inhibition

COC1(OC)C2(Cl)C(Cl)=C(Cl)C1(Cl)C1C2C2CC1(C(=O)O)c1ccccc12 (configuration not stated)
inactive: [1]; [7] 29% | [1]; [8] 29% | [2]; [7] 23% | [2]; [8] 23% | [3]; [7] 17% | [3]; [8] 17% | [4]; [7] 26% | [4]; [8] 26% | [5]; [7] 26% | [5]; [8] 26% | [6]; [7] 41% | [6]; [8] 41%
active: [1]; at 50.0 µM 92% | [2]; at 50.0 µM 93.4% | [3]; at 50.0 µM 93% | [4]; at 50.0 µM 91.5% | [5]; at 50.0 µM 90.8% | [6]; at 50.0 µM 90.5%

CSC(=S)CC(O)[C@@H]1CC2c3ccccc3C1c1ccccc12 (some centres not stated)
inactive: [1]; [7] -5% | [2]; [7] 1% | [3]; [7] 1% | [3]; at 50.0 µM 65.7% | [4]; [7] 2% | [5]; [7] 17% | [6]; [7] 5%
active: [1]; [8] 94% | [1]; at 50.0 µM 76.7% | [2]; [8] 93% | [2]; at 50.0 µM 84.3% | [3]; [8] 93% | [4]; [8] 92% | [4]; at 50.0 µM 79.7% | [5]; [8] 93% | [5]; at 50.0 µM 77% | [6]; [8] 93% | [6]; at 50.0 µM 71.5%

O=C(NC(=Nc1ccccc1)SCCSC(=Nc1ccccc1)NC(=O)c1ccccc1)c1ccccc1
inactive: [1]; [7] 0% | [1]; [8] 0% | [2]; [7] 18% | [2]; [8] 18% | [3]; [7] 10% | [3]; [8] 10% | [4]; [7] 5% | [4]; [8] 5% | [5]; [7] -3% | [5]; [8] -3% | [6]; [7] 1% | [6]; [8] 1%
active: [1]; at 50.0 µM 85.6% | [2]; at 50.0 µM 79.9% | [3]; at 50.0 µM 86.2% | [4]; at 50.0 µM 84.5% | [5]; at 50.0 µM 88% | [6]; at 50.0 µM 78%

O=C1CN=C(c2ccccc2)N(c2ccccc2)N1
inactive: [1]; [7] -1% | [2]; [7] -6% | [3]; [7] -15% | [4]; [7] 2% | [5]; [7] 8% | [6]; [7] -1%
active: [1]; [8] 96% | [1]; at 50.0 µM 94% | [2]; [8] 97% | [2]; at 50.0 µM 96.5% | [3]; [8] 96% | [3]; at 50.0 µM 94.5% | [4]; [8] 93% | [4]; at 50.0 µM 85% | [5]; [8] 97% | [5]; at 50.0 µM 94.7% | [6]; [8] 94% | [6]; at 50.0 µM 94.4%

CC(=O)c1c(-c2ccco2)c(C#N)c(=S)n(C2OC(CO)C(O)C(O)C2O)c1-c1ccccc1 (configuration not stated)
inactive: [1]; [7] -9% | [1]; [8] 12% | [1]; at 50.0 µM 32.9% | [2]; [7] -4% | [2]; [8] 17% | [2]; at 50.0 µM 49.6% | [3]; [7] 0% | [3]; [8] 44% | [3]; at 50.0 µM 58.5% | [4]; [7] 14% | [4]; [8] 28% | [4]; at 50.0 µM 35.2% | [5]; [7] 8% | [5]; [8] 20% | [5]; at 50.0 µM 50.8% | [6]; [7] -25% | [6]; [8] 45% | [6]; at 50.0 µM 62.6%

COc1cc2c(cc1O)C(O)CCCC2 (configuration not stated)
inactive: [1]; [7] -146% | [1]; [8] -152% | [1]; at 50.0 µM 6.6% | [2]; [7] -45% | [2]; [8] -55% | [2]; at 50.0 µM -14.6% | [3]; [7] -62% | [3]; [8] -32% | [3]; at 50.0 µM 41.8% | [4]; [7] -52% | [4]; [8] -61% | [4]; at 50.0 µM -4.15% | [5]; [7] -64% | [5]; [8] -75% | [5]; at 50.0 µM -6.4% | [6]; [7] -147% | [6]; [8] -108% | [6]; at 50.0 µM 12.3%

CC1=C(C#N)C(=O)N(C)C(=O)C1(Cl)Cl
inactive: [1]; [7] -2% | [1]; [8] -12% | [1]; at 50.0 µM -1.3% | [2]; [7] 0% | [2]; [8] -2% | [2]; at 50.0 µM -8.1% | [3]; [7] 1% | [3]; [8] -3% | [3]; at 50.0 µM -7.45% | [4]; [7] 0% | [4]; [8] -12% | [4]; at 50.0 µM 14.6% | [5]; [7] 3% | [5]; [8] 4% | [5]; at 50.0 µM 5.05% | [6]; [7] 1% | [6]; [8] -3% | [6]; at 50.0 µM 9.45%

Nc1ccc2nc3ccccc3nc2c1
active: [1]; [8] 95% | [1]; at 50.0 µM 97% | [2]; at 50.0 µM 81% | [3]; [8] 77% | [4]; at 50.0 µM 74% | [5]; [8] 78% | [5]; at 50.0 µM 75.8% | [6]; [8] 90% | [6]; at 50.0 µM 88.4%
inactive: [1]; [7] -11% | [2]; [7] -11% | [2]; [8] 60% | [3]; [7] -22% | [3]; at 50.0 µM 64.8% | [4]; [7] -10% | [4]; [8] 44% | [5]; [7] -4% | [6]; [7] 4%

Cc1ccccc1NC(=O)CSC(N)=O
inactive: [1]; [7] 2% | [1]; [8] 26% | [2]; [7] -1% | [2]; [8] 34% | [2]; at 50.0 µM 60.4% | [3]; [7] 1% | [3]; [8] 36% | [4]; [7] 5% | [4]; [8] 6% | [4]; at 50.0 µM 55% | [5]; [7] 1% | [5]; [8] 66% | [6]; [7] 0% | [6]; [8] 29%
active: [1]; at 50.0 µM 82.1% | [3]; at 50.0 µM 91.8% | [5]; at 50.0 µM 87.3% | [6]; at 50.0 µM 83%
